Reference: PubChem BioAssay AID1445 (SRMLSC, 2008)
Among all 220,000 compounds or so, about 910 (0.41%) were called active. The sample holds actives, similar compounds and a random draw of the others, so the mix is not that of the screen. Measured potencies and affinities stand elsewhere. A number with no mark means an inactive call.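 The calls were made as follows: active = primary inhibition above the hit cutoff, then over 50% inhibition at one or more dose response concentrations (cut at about 23% in these data, passing the limit was not always enough); inconclusive = conflicting primary data, or primary hits not chosen for dose response; inactive = low primary inhibition, or under 50% at every dose.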

Biological target: Aminopeptidase N (Plasmodium falciparum (isolate 3D7)) (UniProt O96935)
Test: P. falciparum M1AAP inhibitors, biochemical, fluorogenic H-Leu-NHMec substrate, 1536-well (AID 1445);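 also: plate controls were DMSO full reaction for no effect and no enzyme background for full effect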
Conditions: recombinant M1AAP, H-Leu-NHMec fluorogenic kinetic assay; at 30 µM, stronger effect = higher value unless noted

Chain of Aminopeptidase N (Plasmodium falciparum (isolate 3D7)) (O96935 whole entry, looked up): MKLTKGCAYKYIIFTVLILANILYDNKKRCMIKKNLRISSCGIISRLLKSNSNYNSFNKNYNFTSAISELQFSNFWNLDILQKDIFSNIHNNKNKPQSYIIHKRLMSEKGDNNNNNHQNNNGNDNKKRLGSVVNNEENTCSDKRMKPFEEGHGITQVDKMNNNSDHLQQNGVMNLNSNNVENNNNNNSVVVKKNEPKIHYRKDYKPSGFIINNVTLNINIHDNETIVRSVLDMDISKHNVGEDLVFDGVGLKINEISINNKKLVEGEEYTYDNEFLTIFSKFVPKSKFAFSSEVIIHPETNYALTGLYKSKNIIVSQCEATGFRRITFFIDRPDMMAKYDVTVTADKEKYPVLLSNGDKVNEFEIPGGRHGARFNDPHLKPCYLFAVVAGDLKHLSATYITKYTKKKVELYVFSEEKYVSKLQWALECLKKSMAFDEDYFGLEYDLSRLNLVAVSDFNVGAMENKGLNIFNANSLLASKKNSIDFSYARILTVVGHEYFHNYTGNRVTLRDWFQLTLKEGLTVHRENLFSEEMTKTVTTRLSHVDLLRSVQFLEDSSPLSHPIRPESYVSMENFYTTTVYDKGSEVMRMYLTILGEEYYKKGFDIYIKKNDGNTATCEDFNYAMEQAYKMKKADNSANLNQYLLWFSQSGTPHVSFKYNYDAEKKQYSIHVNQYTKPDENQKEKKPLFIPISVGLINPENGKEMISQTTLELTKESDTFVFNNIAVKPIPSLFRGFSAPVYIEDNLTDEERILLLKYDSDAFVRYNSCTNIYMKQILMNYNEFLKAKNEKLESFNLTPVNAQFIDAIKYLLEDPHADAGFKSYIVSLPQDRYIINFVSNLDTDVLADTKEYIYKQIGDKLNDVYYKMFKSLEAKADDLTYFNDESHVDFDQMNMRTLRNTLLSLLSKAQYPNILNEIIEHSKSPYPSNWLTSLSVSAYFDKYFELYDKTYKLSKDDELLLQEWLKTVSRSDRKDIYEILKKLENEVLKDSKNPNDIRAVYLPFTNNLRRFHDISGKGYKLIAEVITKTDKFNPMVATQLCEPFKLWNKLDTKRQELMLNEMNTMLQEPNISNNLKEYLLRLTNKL

With `Cc1cc(=O)oc2cc(Oc3ccc(C(N)=O)cc3[N+](=O)[O-])ccc12` as the compound, how does the inhibition read?
The inhibition was 30%.

For `Cc1cccc(OCC(=O)Nc2cccc(-c3nnc(-c4ccccc4)o3)c2)c1C`, which inhibition is on record?
The inhibition was 24% (active).

`COC(=O)c1c(N2C(=O)Nc3ccccc3N2O)sc2c1CCCC2` was tested. Which inhibition did it give?
The inhibition was 9.84%.

For `O=C(Nn1c(-c2ccccc2)nc2ccccc2c1=O)C1CCC1`, which inhibition is on record?
The inhibition was 8.13%.

Which inhibition does the source give for `Cc1ccc(C(=O)NCC(=O)OCC(=O)NCCc2ccccc2)s1` here?
The inhibition was 0.53%.

With `Cc1cc(S(=O)(=O)Nc2cccc(Cl)c2)c(C)s1` as the compound, how does the inhibition read?
The inhibition was 7.05%.

`Cc1ccnc(NS(=O)(=O)c2cnc(Cl)c(Br)c2)c1` was tested. Which inhibition did it give?
The inhibition was 4.88%.

For `CCOc1cc(/C=C(/C#N)c2ccc(F)cc2)ccc1OCc1ccc(C(=O)O)o1`, which inhibition is on record?
The inhibition was 17.8%.

Which inhibition does the source give for `COc1ccc(-c2cc(C#N)nc(Oc3ccc(Cl)cc3)n2)cc1` here?
The inhibition was 6.45%.

For `Cc1cc(NS(=O)(=O)c2ccc(Nc3nc(-c4sc(C)nc4C)cs3)cc2)no1`, which inhibition is on record?
Its inhibition is 23.9% (active).

`C=CCn1c(-c2ccc(F)cc2)n[nH]c1=S` was tested. Which inhibition did it give?
The inhibition was 4.9%.

Which inhibition does the source give for `COc1ccc(NC(=O)C2C3C=CC(C3)C2C(=O)NCc2ccccn2)c(OC)c1` (stereo unspecified) here?
Its inhibition is 25.6% (active).

How did the inhibition turn out when `Cc1cccc2cc(CN(CCN3CCOCC3)C(=O)NCc3ccccc3)c(=O)[nH]c12` was run?
Its inhibition is 11.1%.

`NS(=O)(=O)c1ccc(N2N=C(c3ccc(Br)cc3)CC2c2ccc(F)cc2)cc1` (stereo unspecified) was tested. Which inhibition did it give?
Its inhibition is 5.03%.

For `CCNc1nc(Cl)nc(-c2cn(-c3ccccc3)c3ccccc23)n1`, which inhibition is on record?
The inhibition was -7.96%.

With `Cc1ccc(NCN2C(=O)C3CC=CCC3C2=O)cc1` (stereo unspecified) as the compound, how does the inhibition read?
The inhibition was 2.04%.

Which inhibition does the source give for `CCn1c(C(=O)N2CCC(C(=O)NCc3ccc4c(c3)OCO4)CC2)cc2sccc21` here?
Its inhibition is 31.3% (active).

For `CC1(C)CC(CCC(=O)NC(=S)Nc2ccccc2Cl)C(=O)O1` (stereo unspecified), which inhibition is on record?
The inhibition was 8.14%.

`COc1cc(OC)cc(-c2nnc(SCC(=O)N(Cc3ccccc3)C(C)(C)C)o2)c1` was tested. Which inhibition did it give?
The inhibition was 1.01%.

How did the inhibition turn out when `COc1cccc(C(=O)Nc2cc(C(=O)NCCc3ccccc3)ccc2Cl)c1` was run?
The inhibition was 24.9% (active).

`O=C(O)c1ccc(NS(=O)(=O)c2ccc3c(c2)OCCO3)cc1` was tested. Which inhibition did it give?
Its inhibition is 7.45%.

For `CCc1ccc(S(=O)(=O)NCc2csc(C)n2)s1`, which inhibition is on record?
The inhibition was 9.49%.

`CC(C)CCNC(=O)CN(Cc1ccc2c(c1)OCO2)C(=O)Cn1nnc(-c2cccs2)n1` was tested. Which inhibition did it give?
The inhibition was 24.4% (active).

How did the inhibition turn out when `Cc1c(N2C(=O)/C(=C\c3ccccc3O)SC2=S)c(=O)n(-c2ccccc2)n1C` was run?
Its inhibition is 13%.

For `CCn1c(C)cc(/C=C2\SC(=O)N(CC(=O)Nc3ccc(C)c(C)c3)C2=O)c1C`, which inhibition is on record?
The inhibition was 2.14%.

With `Cc1occc1C(=O)NCCCc1ccccc1` as the compound, how does the inhibition read?
The inhibition was 0.03%.

How did the inhibition turn out when `O=C(Nc1nc2ccccc2[nH]1)C1CC(=O)N(c2ccc3c(c2)OCCO3)C1` (stereo unspecified) was run?
The inhibition was -0.34%.

`O=C(NCc1cccs1)C1CCN(S(=O)(=O)c2cccc3cccnc23)CC1` was tested. Which inhibition did it give?
Its inhibition is 45.9% (active).

How did the inhibition turn out when `CCCc1cc(=O)oc2c(CN3CCOCC3)c(O)ccc12` was run?
The inhibition was 21.8%.

`COc1cccc(/C=C2\SC(N)=NC2=O)c1OS(=O)(=O)c1ccccc1` was tested. Which inhibition did it give?
Its inhibition is 12.7%.

Which inhibition does the source give for `O=C(CSc1nc2ccsc2c(=O)n1Cc1ccccc1)NCc1ccco1` here?
Its inhibition is -0.89%.

`O=C(Nc1ccccc1)c1ccc2nc(-c3ccco3)c(-c3ccco3)nc2c1` was tested. Which inhibition did it give?
The inhibition was 13.6%.

How did the inhibition turn out when `CCOC(=O)C(NC(=O)CC)(Nc1ccccc1OC)C(F)(F)F` (stereo unspecified) was run?
The inhibition was -0.34%.

For `CN(C)/C=C(\C=O)c1onc(-c2ccccc2Cl)c1C#N`, which inhibition is on record?
Its inhibition is 6.68%.

With `COCC1CCN(Cc2cn(-c3ccccc3F)nc2-c2cc(C)sc2C)CC1` as the compound, how does the inhibition read?
Its inhibition is 0.56%.

How did the inhibition turn out when `COCc1[nH]nc2c1C(c1ccsc1)C(C#N)=C(N)O2` (stereo unspecified) was run?
Its inhibition is 1.23%.

`Cn1c(-c2ccc[nH]c2=O)nc2cc(Cl)ccc21` was tested. Which inhibition did it give?
The inhibition was 3.43%.

`CCCCN(CC)CCCNC(=O)c1cc2cc3ccc(OC)cc3nc2o1` was tested. Which inhibition did it give?
Its inhibition is 29.5%.

How did the inhibition turn out when `CCOCCCNC(=O)CCC(=O)NNc1nc2ccccc2c2nc(C)nn12` was run?
The inhibition was 1.55%.

`Cc1ccc(C)c2[nH]c(=O)c(CN(Cc3ccco3)S(=O)(=O)c3ccc4c(c3)OCCO4)cc12` was tested. Which inhibition did it give?
Its inhibition is 11.6%.

With `CCS(=O)(=O)C(C)(CCl)C(=O)Nc1ccc(C(=O)OC)cc1` (stereo unspecified) as the compound, how does the inhibition read?
Its inhibition is 3.92%.

For `Oc1ccccc1CNc1cnc2ccccc2c1`, which inhibition is on record?
Its inhibition is 9.27%.

`CCC(=O)c1cc2c(C)cc(=O)oc2c(C)c1O` was tested. Which inhibition did it give?
Its inhibition is 4.77%.

`COc1ccc(C)cc1NC(=O)Cn1cnnn1` was tested. Which inhibition did it give?
Its inhibition is 2.9%.

How did the inhibition turn out when `CN(C)S(=O)(=O)c1ccc(N2CCOCC2)nc1` was run?
Its inhibition is 8.35%.

For `COc1ccc(-c2nnc(SCC(=O)Nc3ccccc3)n2C)cc1`, which inhibition is on record?
The inhibition was 0.31%.
